# Data from the supplement of paper PMC3545927.
# The list shows a part of the results. No count for the full screen is at hand.
# Target: furin, P09958
# Assay: furin cleavage Z-score vs untreated control; higher = more cleavage, active = 3.5 or more, inactive = 1 or less, 8 variable residues between constant flanks
# Procedure, shortened: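 The cleavage Z-score was derived for purified furin acting on 8-mer peptides held on magnetic beads and fused to a cDNA oligonucleotide. Digests lasted 7.5, 15 or 30 min at 1:10 enzyme:substrate in 50 mM HEPES pH 7.5 with CaCl2 and NaCl. Sequencing counts of released DNA, log-transformed against furin-free reactions, were lowess-adjusted and scaled by median absolute deviation.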
# Chain of furin, P09958 (P09958 whole entry): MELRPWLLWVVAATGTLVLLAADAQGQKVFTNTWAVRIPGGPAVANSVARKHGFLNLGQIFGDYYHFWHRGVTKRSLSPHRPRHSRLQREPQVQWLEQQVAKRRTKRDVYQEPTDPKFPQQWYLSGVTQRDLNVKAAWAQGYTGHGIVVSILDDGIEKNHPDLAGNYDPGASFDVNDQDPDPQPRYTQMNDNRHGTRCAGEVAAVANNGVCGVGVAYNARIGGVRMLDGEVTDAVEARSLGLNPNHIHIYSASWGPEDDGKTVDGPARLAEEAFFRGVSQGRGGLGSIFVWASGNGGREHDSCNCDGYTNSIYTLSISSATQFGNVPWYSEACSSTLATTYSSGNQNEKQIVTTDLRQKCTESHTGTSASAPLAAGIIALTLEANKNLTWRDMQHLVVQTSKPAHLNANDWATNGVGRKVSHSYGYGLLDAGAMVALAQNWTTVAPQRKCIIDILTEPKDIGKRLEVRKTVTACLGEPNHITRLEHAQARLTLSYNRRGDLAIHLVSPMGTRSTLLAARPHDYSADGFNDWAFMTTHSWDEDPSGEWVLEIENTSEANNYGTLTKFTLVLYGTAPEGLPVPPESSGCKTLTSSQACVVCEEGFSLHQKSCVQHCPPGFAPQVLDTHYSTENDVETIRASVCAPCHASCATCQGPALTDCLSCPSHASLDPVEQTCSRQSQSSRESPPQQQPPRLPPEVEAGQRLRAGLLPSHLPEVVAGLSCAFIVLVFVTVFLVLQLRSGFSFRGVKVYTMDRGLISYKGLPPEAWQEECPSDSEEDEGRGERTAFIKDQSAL
Sequence,furin cleavage Z-score (7.5 min),furin cleavage Z-score (15 min),furin cleavage Z-score (30 min)
CAMSGRRLREAGNASASA [FS-1468],3.25,3.96 (active),3.6 (active)
CAGGGRTRREAGNASASA [FS-427],3.88 (active),3.57 (active),2.42
CAGGGGGGGGAGNASASA [NE1],1.03,0.409 (inactive),1.54
CAEGGRRRREAGNASASA [FS-1318],4.58 (active),3.64 (active),2.94
CAMSGEVPSTAGNASASA [HC1095],-0.208 (inactive),-0.846 (inactive),0.503 (inactive)
CAPPLEGEPGAGNASASA [HC1355],0.988 (inactive),0.95 (inactive),0.522 (inactive)
CAGKSVKKRSAGNASASA [FS-161],8.72 (active),12 (active),9.51 (active)
CAGKSLKKRSAGNASASA [FS-1198],10.8 (active),8.86 (active),8.35 (active)
CAPEKGGRKPAGNASASA [HC1445],0.667 (inactive),-1.91 (inactive),-0.0787 (inactive)
CATCRNMWSGAGNASASA [HC1186],1.45,1.34,0.472 (inactive)
CAIVVTSTWVAGNASASA [HC2144],0.282 (inactive),-0.196 (inactive),0.858 (inactive)
CALLVRKKRKAGNASASA [FS-824],9.19 (active),10.5 (active),8.06 (active)
CAIFWRKKRKAGNASASA [FS-337],4.37 (active),3.52 (active),5.53 (active)
CAHLVRKKRKAGNASASA [FS-1339],10.2 (active),11.5 (active),10.3 (active)
CASGSKKKRKAGNASASA [FS-1278],-1.57 (inactive),0.447 (inactive),0.492 (inactive)
